Records with an inconclusive call do not appear. A number with no mark means an inactive call. Calls of active or inactive are those of the source. The call rests on the fitted dose curve; tested in HEK293 reporter line. Peptide text beside a SMILES is read from it.

We go through 38 compounds from PubChem BioAssay (NCATS).
On the % scale 0 is the no-effect control and ±100 the full control effect.

The nature of one test: qHTS for Inhibitors of the Functional Ribonucleoprotein Complex (vRNP) of Lassa (LASV) Arenavirus: LASV Primary Screen - GLuc reporter signal (AID 1347082). Further: nearly all actives have a fitted effect of over 60% in size. Particulars: LASV minigenome vRNP, Gaussia luciferase reporter; series mostly up to 57.5 µM; activity change, negative = inhibition: at the top concentration. (In general: In qHTS, concentration-response curves come from the screen itself.)
As to `CN1[C@@H]2CCC[C@@H]1CC(NC(=O)c1nn(C)c3ccccc13)C2` (stereo partly drawn), the “activity change, negative = inhibition” value was 2.05%. `CCOc1nc2cccc(C(=O)O)c2n1Cc1ccc(-c2ccccc2-c2nn[nH]n2)cc1`: the “activity change, negative = inhibition” value is 0.791%.

In the case of `CC[N+](C)(CC)CCOC(=O)C1c2ccccc2Oc2ccccc21`, the “activity change, negative = inhibition” value is 7.18%. Turning to `Cc1ccc(C(C)C)c(O)c1`, the Potency entry was “inactive”. For `CC12CCC(CC1)C(C)(C)O2`, the “activity change, negative = inhibition” value was 3.9%. Consider `Nc1ccc(O)cc1`, for which the “activity change, negative = inhibition” value is 3.05%. For the compound `NCCCCCC(=O)O`, the Potency result was “inactive”. The same measure, in the same setting: the entry for `OCCN1CCN(CC/C=C2/c3ccccc3Sc3ccc(C(F)(F)F)cc32)CC1` is “inactive”.

As for `CN1C(C(=O)Nc2ccccn2)=C(O)c2ccccc2S1(=O)=O`, the Potency entry was “inactive”. In the case of `CSCC[C@H](NC(=O)[C@H](Cc1c[nH]c2ccccc12)NC(=O)CCNC(=O)OC(C)(C)C)C(=O)N[C@@H](CC(=O)O)C(=O)N[C@@H](Cc1ccccc1)C(N)=O`, the “activity change, negative = inhibition” value was -14.8%. With `C[C@H]1O[C@@H](n2cc(F)c(=O)[nH]c2=O)[C@H](O)[C@@H]1O`, the “activity change, negative = inhibition” value is 9.14%. For `O=C(O)c1cc(O)c(O)c(O)c1`, the “activity change, negative = inhibition” value is 1.63%. Still for that read-out and setting: for `OC[C@H]1O[C@@H](n2cnc3c2NC=NC[C@H]3O)C[C@@H]1O` the value was -1.01%; for `CCNC(=O)[C@@H]1CCCN1C(=O)[C@H](CCCN=C(N)N)NC(=O)[C@H](CC(C)C)NC(=O)CNC(=O)[C@H](Cc1ccc(O)cc1)NC(=O)[C@H](CO)NC(=O)[C@H](Cc1c[nH]c2ccccc12)NC(=O)[C@H](Cc1cnc[nH]1)NC(=O)[C@@H]1CCC(=O)N1` (HELM PEPTIDE1{[Glp].H.W.S.Y.G.L.R.P.[CCN[*:1]]}$$$$V2.0), -3.9%; for `O=c1[nH]c(=O)n([C@H]2O[C@H](CO)[C@@H](O)[C@@H]2O)cc1/C=C\Br`, 9.39%. Same read-out and setting: the figure for `CC[C@H](C)[C@H](N)C(=O)O` is -17%. For the compound `O=C(O)CCCC[P+](c1ccccc1)(c1ccccc1)c1ccccc1`, the “activity change, negative = inhibition” value was 3.26%.

With `CN(C)CCc1c[nH]c2ccc(Cn3cncn3)cc12`, the “activity change, negative = inhibition” value is -1.35%.

For the compound `N#CC1(c2ccc(F)cc2)CCC(=O)CC1`, the “activity change, negative = inhibition” value was 4.44%.

`CCCCCCCCCCC[C@@H](C[C@@H]1OC(=O)[C@H]1CCCCCC)OC(=O)[C@H](CC(C)C)NC=O`: the “activity change, negative = inhibition” value is -2.47%.

A further test is described as follows: qHTS for Inhibitors of the Functional Ribonucleoprotein Complex (vRNP) of Lassa (LASV) Arenavirus: Viability assay - alamar blue signal for LASV Primary Screen (AID 1347083). Further: nearly all actives have a fitted effect of over 80% in size. Conditions: cell viability, alamar blue fluorescence (LASV minigenome counter-screen); series mostly up to 57.5 µM; activity change, negative = reduced viability: at the top concentration.
As to `Cc1cn([C@@H]2O[C@H](CO)[C@@H](O)[C@H]2F)c(=O)[nH]c1=O`, the “activity change, negative = reduced viability” value is 2.12%.

Take `Cc1cc(CC(=O)O)c(C)n1-c1ccc(Cl)cc1`: the “activity change, negative = reduced viability” value is 18.9%. For the compound `CCCCCC[C@@H](CCC)C(=O)O`, the “activity change, negative = reduced viability” value was -0.878%.

In the case of `COc1nccnc1NS(=O)(=O)c1ccc(N)cc1`, the “activity change, negative = reduced viability” value was 7.76%. Consider `O=S(=O)(O)c1cc(I)c(O)c2ncccc12`, for which the “activity change, negative = reduced viability” value is 5.8%.

For the compound `Oc1cccc(O)c1`, the “activity change, negative = reduced viability” value is 4.13%. As to `CN(C)CCN1CCN(c2cccc(Cl)c2)C1=O`, the “activity change, negative = reduced viability” value was 1.31%. For `Cc1cccc(C)c1NC(=O)CN(CC(=O)O)CC(=O)O`, the “activity change, negative = reduced viability” value was -1.33%. Consider `CCCCNC(=O)NS(=O)(=O)c1ccc(N)cc1`, for which the “activity change, negative = reduced viability” value was -7.9%. For the compound `NC[C@H]1O[C@H](O[C@H]2[C@H](O[C@@H]3O[C@H](CO)[C@@H](O)[C@H]3O)C(O)[C@H](N)C[C@@H]2N)[C@H](N)[C@@H](O)[C@@H]1O` (stereo partly drawn), the activity change, negative = reduced viability is -0.396% [at 11.5 µM].

Turning to `CC(=O)[C@@]1(O)CC[C@H]2[C@@H]3C[C@H](C)C4=CC(=O)C=C[C@]4(C)[C@@]3(F)[C@@H](O)C[C@@]21C`, the “activity change, negative = reduced viability” value is -3.79%.

Take `CCCCCCCCCCCCCCCC(=O)O`: the “activity change, negative = reduced viability” value is 3.21%.

For `CO[C@@H]1[C@@H](OC(N)=O)[C@@H](O)[C@H](Oc2ccc3c(O)c(NC(=O)c4ccc(O)c(CC=C(C)C)c4)c(=O)oc3c2C)OC1(C)C`, the Potency result was “inactive”. Turning to `Cc1cc(C)c(NC(=O)CN(CC(=O)O)CC(=O)O)c(C)c1Br`, the “activity change, negative = reduced viability” value is 11.9%.

Take `CC(C(=O)O)c1ccc(/C=C2\CCCCC2=O)cc1` (stereo not drawn): the “activity change, negative = reduced viability” value is 9.05%.

As to `N=C(N)N`, the “activity change, negative = reduced viability” value is 14.1%.

As for `Cc1ccc(O)c2ncccc12`, the “activity change, negative = reduced viability” value is -10.9%. Still for that read-out and setting: for `NS(=O)(=O)c1cc(C(=O)NN2C[C@H]3[C@H]4CCC(C4)[C@H]3C2)ccc1Cl` the value was 4.1%.

For the compound `CN1[C@@H]2CCC[C@@H]1CC(NC(=O)c1nn(C)c3ccccc13)C2` (stereo partly drawn), the “activity change, negative = reduced viability” value is -23%. Take `CCOc1nc2cccc(C(=O)O)c2n1Cc1ccc(-c2ccccc2-c2nn[nH]n2)cc1`: the “activity change, negative = reduced viability” value is 34.3%. Same read-out and setting: for `CC[N+](C)(CC)CCOC(=O)C1c2ccccc2Oc2ccccc21` the value was 10.2%.

For the compound `Cc1ccc(C(C)C)c(O)c1`, the Potency entry is “inactive”.

For `CC12CCC(CC1)C(C)(C)O2`, the “activity change, negative = reduced viability” value was 4.27%. As to `Nc1ccc(O)cc1`, the “activity change, negative = reduced viability” value was -1.58%. `NCCCCCC(=O)O`: the Potency entry is “inactive”. As to `OCCN1CCN(CC/C=C2/c3ccccc3Sc3ccc(C(F)(F)F)cc32)CC1`, the Potency entry is “inactive”.

For the compound `CN1C(C(=O)Nc2ccccn2)=C(O)c2ccccc2S1(=O)=O`, the Potency result was “inactive”. On to `CSCC[C@H](NC(=O)[C@H](Cc1c[nH]c2ccccc12)NC(=O)CCNC(=O)OC(C)(C)C)C(=O)N[C@@H](CC(=O)O)C(=O)N[C@@H](Cc1ccccc1)C(N)=O`, for which the “activity change, negative = reduced viability” value is -1.44%. On the same count and under the same terms, for `C[C@H]1O[C@@H](n2cc(F)c(=O)[nH]c2=O)[C@H](O)[C@@H]1O` the value was -0.164%; for `O=C(O)c1cc(O)c(O)c(O)c1`, -26.7%; for `OC[C@H]1O[C@@H](n2cnc3c2NC=NC[C@H]3O)C[C@@H]1O`, 2.22%. Consider `CCNC(=O)[C@@H]1CCCN1C(=O)[C@H](CCCN=C(N)N)NC(=O)[C@H](CC(C)C)NC(=O)CNC(=O)[C@H](Cc1ccc(O)cc1)NC(=O)[C@H](CO)NC(=O)[C@H](Cc1c[nH]c2ccccc12)NC(=O)[C@H](Cc1cnc[nH]1)NC(=O)[C@@H]1CCC(=O)N1` (HELM PEPTIDE1{[Glp].H.W.S.Y.G.L.R.P.[CCN[*:1]]}$$$$V2.0), for which the “activity change, negative = reduced viability” value was 11.5%. For `O=c1[nH]c(=O)n([C@H]2O[C@H](CO)[C@@H](O)[C@@H]2O)cc1/C=C\Br`, the “activity change, negative = reduced viability” value was 10.5%. Same read-out and setting: for `CC[C@H](C)[C@H](N)C(=O)O` the value was 4.32%; for `O=C(O)CCCC[P+](c1ccccc1)(c1ccccc1)c1ccccc1`, 16.3%; for `CN(C)CCc1c[nH]c2ccc(Cn3cncn3)cc12`, 9.49%.

With `N#CC1(c2ccc(F)cc2)CCC(=O)CC1`, the “activity change, negative = reduced viability” value was -2.99%. With `CCCCCCCCCCC[C@@H](C[C@@H]1OC(=O)[C@H]1CCCCCC)OC(=O)[C@H](CC(C)C)NC=O`, the “activity change, negative = reduced viability” value is -2.52%.
